Reference: the supplement of paper PMC3334620
Whole data set: some 33,000 sequences, median “E-score (-0.5 to 0.5)” near -0.016, cut for the highest 2% near 0.3. The entries come from a sample that favours the highest values as a whole.

Target: T1, Yer184c (UniProt P39961)
T1 sequence: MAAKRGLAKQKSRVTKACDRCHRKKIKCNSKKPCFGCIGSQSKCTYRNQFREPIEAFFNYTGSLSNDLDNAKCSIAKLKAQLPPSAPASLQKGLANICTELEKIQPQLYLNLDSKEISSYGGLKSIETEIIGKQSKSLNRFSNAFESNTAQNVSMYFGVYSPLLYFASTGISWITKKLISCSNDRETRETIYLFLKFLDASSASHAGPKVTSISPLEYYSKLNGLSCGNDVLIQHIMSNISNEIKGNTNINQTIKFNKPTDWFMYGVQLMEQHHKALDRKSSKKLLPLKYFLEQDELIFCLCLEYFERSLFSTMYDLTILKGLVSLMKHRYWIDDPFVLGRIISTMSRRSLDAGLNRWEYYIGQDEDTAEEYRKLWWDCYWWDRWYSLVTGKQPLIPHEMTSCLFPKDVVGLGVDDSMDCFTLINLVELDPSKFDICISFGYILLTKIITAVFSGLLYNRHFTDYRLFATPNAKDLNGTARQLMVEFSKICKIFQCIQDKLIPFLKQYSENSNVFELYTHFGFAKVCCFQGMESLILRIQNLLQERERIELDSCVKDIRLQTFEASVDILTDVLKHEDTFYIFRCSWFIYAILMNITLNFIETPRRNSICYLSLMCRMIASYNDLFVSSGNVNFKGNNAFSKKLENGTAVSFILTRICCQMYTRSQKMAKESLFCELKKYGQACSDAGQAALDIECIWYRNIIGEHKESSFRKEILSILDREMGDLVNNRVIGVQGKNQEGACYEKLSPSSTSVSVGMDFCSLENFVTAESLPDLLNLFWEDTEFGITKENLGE
Experiment: PBM E-score (8-mer binding enrichment) (E-score (-0.5 to 0.5)); higher = stronger / more preferred TF binding
Conditions: protein concentration: 100 nM; construct: GST-full length
Summary of the method: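 Yeast transcription factors, full-length or as DNA-binding domains, were expressed with a GST tag using PURExpress in vitro transcription/translation. At about 100-200 nM they were applied to universal all-10-mer Agilent arrays, double-stranded by primer extension on fresh or once-stripped slides. Fluorescent anti-GST detected bound protein, and masliner normalised the scans. E-scores for ungapped eight-base words, pooled with reverse complements, came from the Universal PBM Analysis Suite.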

Sequence | PBM E-score
ACATACCA | -0.12
GAACAGCA | 0.123
CCTAAAGG | -0.122
GTATAAAC | 0.256
TCCTTACA | -0.0191
ACAACCTA | -0.00165
GCTTCCTA | 0.0691
CGTGGCAA | -0.0803
CACCGAAG | 0.192
TATAAAAA | 0.373
GATCTAGC | -0.195
GCTATGGA | -0.192
CACTCCGC | -0.0284
CCCCGGGA | 0.119
GTTTTAAA | 0.131
AATATCAT | 0.142
CCGGACCG | 0.353
CAAAGATC | 0.154
AACTCCGC | -0.0142
ACCCGGCC | 0.255
CCGAACGA | 0.245
ATCGGCCG | 0.388
AAATAAAT | 0.34
AATGCAAT | -0.256
GGAAAAAC | 0.124

Sequence | PBM E-score
CCGGATAC | 0.257
CGCCCGCA | -0.0897
ATACTCTG | 0.006
ATAGTCGA | 0.0238
AATATGCA | -0.0575
GTTTCGTA | 0.274
AATCCTGA | 0.0482
ACCGGCAC | 0.363
CGATGGTA | -0.146
TGCCGTAA | 0.0109
GCAACGGA | 0.294
CCGGCGGA | 0.369
AGTTCCGC | 0.305
GCCGAATA | 0.361
AGGATAGA | 0.0167
CCTTGCCA | -0.0398
ACGGACCG | 0.193
AGACCAAC | -0.108
ATCTCCGA | 0.36
CCCGGCGC | 0.216
CGTCCGAA | 0.239
CCGGATAG | 0.342
AACCCGGG | 0.325
GCCGTTAC | 0.119
AAGCCCAA | -0.106

Sequence | PBM E-score
GCAGTACA | -0.0532
CCCGAGGC | -0.013
AGGGATGA | -0.133
TAAGGTGA | -0.0772
ATTGAGTA | 0.191
TTAGGCAA | -0.168
AACCGAAG | 0.259
CGGCCTTC | 0.33
ATCAGCAG | 0.0226
ACAGCGAA | 0.117
CCGCCGGC | 0.442
CTTTCGGA | 0.286
AGTCCCCC | -0.483
ACGGCCCA | -0.0167
AAGTTCCG | 0.307
ATATATCG | 0.312
GCGGCGGA | 0.193
ACATGCTG | -0.257
ATCTCACA | -0.0208
GAGAGGGC | -0.293
CGCCATTC | 0.0678
CGACCGAA | 0.273
AGCCGAAG | 0.14
ATCCTTGA | 0.0411
AGAGAGAT | 0.0462

Sequence | PBM E-score
CGGGCTAA | 0.0904
AGAGATAC | -0.0106
CGGAACAC | 0.356
AATTACCT | 0.0235
GGGGCCGA | -0.192
AAATCCGC | -0.00733
ACAGTTAT | -0.0291
AACGGAAT | 0.365
AACCGGCT | 0.264
GATTCGAC | -0.112
TGTTTAAA | 0.0737
CCTGAAAC | 0.15
TAACAATA | 0.158
ATATTCCC | 0.176
CGGGCCCA | 0.0473
AACACCGG | 0.37
GCAGGATA | -0.168
TCTCGGCA | 0.35
GTATGCTA | -0.0379
CCCGCGGC | 0.35
CGCCCGGA | 0.264
CCGGCCCG | 0.386
GGAGTTGA | 0.0129
CCGGTAGA | 0.264
GCTGGAAA | 0.133

Sequence | PBM E-score
TAGGATCA | -0.0016
GACCGAAC | 0.33
CCCGGCCC | 0.161
AGAGCCGG | 0.314
CACTTCTA | -0.133
AAGTCCCC | -0.18
AGAACAAT | 0.174
AGACGGAA | 0.277
AAATCCGG | 0.394
AGTTCTAT | -0.0389
AATACCGG | 0.336
AAACGGAA | 0.403
ACTCGGCA | 0.299
AAATAAAG | 0.045
ATATAACG | 0.255
GATCAATA | 0.164
AGACGGAT | 0.195
CAATATAA | 0.243
CACTTATC | -0.0553
ACTTAACA | -0.00053
CTCCCGGA | 0.243
ATCAAGTG | -0.132
TTACCGAA | 0.336
CAGGAACC | -0.147
GAGAGGAC | -0.128

Sequence | PBM E-score
ACTAAGGC | -0.0457
ACCACGGA | 0.107
AAGTGTCA | -0.293
GCCGTTAA | 0.169
CCTGCGAG | 0.00158
CGCTATGA | -0.0231
GGCCGAAA | 0.398
CGGCTTAA | 0.393
CACGGACC | 0.192
TTCAAGAA | 0.312
TATTCGAA | -0.106
GCGGCCGC | 0.261
CATCAGAG | -0.0413
GACATTGC | -0.175
AATGGCCC | -0.247
AGGGACCG | -0.165
ACGGAAAT | 0.39
ATTTGATG | 0.115
GAATCTAC | 0.0543
AACAATAT | 0.352
CCTTCGCA | -0.0813
CATCGGCC | 0.115
AAACAATA | 0.282
ACAGCCCA | -0.0828
AAGTATTC | 0.0574

Sequence | PBM E-score
TATTCCGA | 0.389
AATAACCA | 0.0129
CCCGGGAA | 0.272
CGTTCGGC | 0.27
ACGCCAAT | -0.0124
CATTCGGG | 0.141
CCCGGACG | -0.0945
CGCTTTAC | -0.137
TCTATGAA | 0.112
ATTGTCCG | 0.345
GCGGCGCC | 0.299
CCCCGGCC | 0.0277
ACTAGGAA | -0.177
TATATACA | 0.164
GTCCCGGA | 0.318
ATAATTAT | 0.386
ATTCGCCG | 0.334
TGGAACCA | 0.138
CAGGGGAA | -0.196
CTTCGGCC | 0.272
GCATTAAA | 0.149
GCATCGGC | 0.176
